Sampled rows, rich in hits. Any-hit rate of the full collection: about 2.1%.
FUS suppressor – FUS proteinopathy suppression in yeast | Potency, µM (doses to about 76.6 µM), usual class: activators | S. cerevisiae FUS-expressing, growth rescue, OD600, 24 h | AID 1347120 | actives 0.24% (n = 390,000); also: nearly all actives have a fitted effect of over 55% in size
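FUS-expressing yeast, raffinose-pregrown, induced in 2% galactose minimal medium at OD 0.005; compounds in a dilution series, 24hr at 30C. Growth restoration read as absorbance at 600 nm. CP55940 positive control, DMSO negative.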
aSyn yeast inh – alpha-synuclein toxicity inhibition in yeast; Yeast expressing alpha-synuclein, growth rescue, BacTiter-Glo, 24 h; Potency, µM (series often up to 46.1 µM), hits mostly activators; actives 0.14% (n = 370,000); also: nearly all actives have a fitted effect of over 65% in size
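Rescue of yeast growth: cells expressing toxic alpha-synuclein, induced in galactose at OD600 0.02, incubated with compound 24 h at 30 C. ATP luminescence quantified growth; inhibitors of toxicity appear as activators.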
Abeta yeast res – restores growth of yeast expressing A-beta42 peptide | AID 1347071 | Potency, µM (top dose mostly 46.1 µM), most hits filed as activators | actives 0.063% (n = 410,000) | yeast expressing A-beta42, growth rescue, OD600, 48 h; response scale: 0% DMSO, 100% iron-clioquinol control; also: nearly all actives have a fitted effect of over 55% in size
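Yeast growth medium received pinned compounds, then yeast cells expressing toxic A-beta were added; plates incubated at 30 C for 48 hr. Growth read as absorbance at 600 nm, normalized to DMSO and equimolar FeCl3 plus clioquinol controls.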
TDP-43 yeast inh – rescues yeast growth from TDP-43 toxicity; TDP-43 expressing yeast growth rescue, BacTiter-Glo, 24 h; Potency, µM (highest dose often 46.1 µM), actives largely listed as activators; actives 1.8% (n = 410,000); AID 652104; also: nearly all actives have a fitted effect of over 50% in size
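Galactose-induced TDP-43 yeast, OD600=0.02, compound pinned; 24 hr, 30 deg C; BacTiter-Glo luminescence for growth. Inhibitors of TDP-43 toxicity read as activators.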
A number is an active result; n = inactive; u = inconclusive; x = no result given; [ ] = another dose, or the depositor's remark. Calls follow the shape of the dose curve; as a rule, active = well fitted curve in the direction sought with a large enough effect; inconclusive = small, poorly fitted or top-dose-only effect, or another doubt; inactive = no such curve, though single readings can be large; an effect the other way counts as inactive or inconclusive.

SMILES | FUS suppressor | aSyn yeast inh | Abeta yeast res | TDP-43 yeast inh
O=C(NC(=S)Nc1ccc(N2CCOCC2)c(Cl)c1)c1cccs1 | n | n | u | n
O=C1CC(c2ccc(O)c(O)c2)Oc2cc(O)cc(O)c21 (stereo not given) | n | n | n | n
O=C(CN1CCCN(S(=O)(=O)c2ccc(F)cc2)CC1)Nc1cccc(F)c1 | n | n | n | n
Cc1csc(NC(=O)c2ccc(COc3ccccc3)o2)n1 | n | n | n | 22.4µM
O=c1[nH]c2ccccc2c(O)c1-c1ccccc1 | n | n | n | n
O=C(Nc1ccsc1C(=O)NC1CC1)c1ccccc1 | n | n | n | 12.6µM
CC(C)c1ccc2oc(-c3cc(N)ccc3O)nc2c1 | n | n | n | 20µM
Cc1ccc(-c2nc(C)sc2CC(=O)OCC(=O)Nc2ccc(F)c(Cl)c2)cc1 | n | n | u | 25.1µM
NC(=S)NCCC[C@H](N)C(=O)O | x | n | x | x
N/C(=N\OC(=O)c1ccc(Cl)cc1)c1ccccn1 | n | n | n | 10µM
CCN(C(=O)CSc1nc2ccccc2n1CC(=O)Nc1ccc(F)cc1F)c1ccccc1 | n | x | n | n
CCc1nc(N2CCN(C(=O)c3ccccc3)CC2)c(C#N)c2c1COC(C)(C)C2 | n | n | n | 20µM
CC1CCN(c2cc(N)c(Cl)cc2[N+](=O)[O-])CC1 | n | u | n | 17.8µM
O=C(COC(=O)c1cc(-c2ccc(F)cc2)nc2ccccc12)NCC1CCCO1 (stereo not given) | n | n | n | 14µM
CCCCn1nnnc1NCc1ccc(N2CCCC2)cc1 | 28.2µM | n | n | n
CC(=O)c1cccc(NC(=O)c2ccc([N+](=O)[O-])o2)c1 | n | n | n | u
O=c1oc2c(CN3CCOCC3)c(O)ccc2cc1-c1ccc(Cl)cc1 | n | x | n | 12.6µM
Cc1ccc(C(=O)Nc2ccccc2Sc2ccccc2)cc1 | n | n | n | n
CC(C)(C)C(=O)Nc1nnc(SCc2cccc(F)c2)s1 | n | n | u | u
Cc1cccc(S(=O)(=O)c2cn(Cc3ccccc3)c3cc(N4CCCCC4)c(F)cc3c2=O)c1 | n | x | n | n
CCN1C(=O)[C@@H]2[C@@H](c3ccc(-c4ccc(F)cc4)c(OC)c3)N3CCCC[C@@]3(C(=O)OC)[C@@H]2C1=O | u | n | n | u
COc1ccc(C(=O)C=Cc2ccc3c(c2)OCO3)cc1OC | n | n | n | 14µM
CC1(c2ccccc2)CC(=O)N(c2ccc(NC(=O)c3ccccn3)cc2Cl)C1=O (stereo not given) | n | x | x | x
Cn1ccc2c(-c3ccc(F)cc3)cc3c(c21)C1CCC3C1 (stereo not given) | n | n | n | n
Cc1cc(O)c(C(c2ccccc2Cl)N2CCN(c3ccccc3)CC2)c(=O)n1Cc1ccco1 (stereo not given) | n | x | n | n
SMILES | FUS suppressor | aSyn yeast inh | Abeta yeast res | TDP-43 yeast inh
CC(=O)c1sc2nc(C)c3c(c2c1N)CCCC3 | n | 18µM | n | 13µM
COc1ccc(CN(CC2CCC(C(=O)O)CC2)C(=S)Nc2cc(C)ccc2C)cc1 (stereo not given) | n | n | n | 22.4µM
O=C(O)CCc1nc(-c2ccc(Cl)cc2)no1 | x | n | n | 14µM
COc1ccc(C=CC(=O)c2ccc(OC)c(OC)c2)cc1O | n | u | n | u
COc1ccc(NC(=O)C2CCN(S(=O)(=O)c3cn(C)cn3)CC2)cc1Cl | n | x | n | n
COc1ccc(C(=O)Nc2cccc(-c3nnc(-c4ccco4)o3)c2)cc1 | n | n | n | 16µM
COc1ccc(C2Nc3ccccc3C(=O)N2Cc2ccco2)cc1COc1c(C)cc(NC(C)=O)cc1C (stereo not given) | 10µM | x | x | x
COc1ccc(-c2csc(N3CCN(C(=O)c4ccco4)CC3)n2)cc1 | n | n | n | 20µM
CCOC(=O)c1cn2nc(SCc3ccccc3)nc2nc1C | n | n | n | 16µM
COc1ccccc1OCCn1cc(/C=N/NC(=O)c2ccncc2)c2ccccc21 | n | n | n | 12.6µM
COc1ccccc1Nc1nc(NCCCN(C)C)nc(N)c1[N+](=O)[O-] | n | n | n | n
NCC(=O)c1c[nH]c2ccccc12 | x | n | x | x
N/C(=N\OC(=O)c1ccc([N+](=O)[O-])cc1)c1cccnc1 | n | n | n | n
O=C(Nc1ccccc1)/C(=C/c1ccccc1)c1ccccc1 | n | n | n | 12.6µM
O=C(C1CCCN1S(=O)(=O)c1ccc([N+](=O)[O-])cc1)N1CCc2ccccc2C1 (stereo not given) | n | x | x | x
N#Cc1cn(Cc2cccc(Cl)c2)c2ccccc12 | x | n | n | 15.8µM
CCOc1ccc(CCNC(=O)CCCc2nnc3n(CC)c(=O)c4sccc4n23)cc1 | n | x | n | n
CCOc1ccc(NS(=O)(=O)c2cnc(Cl)c(Cl)c2)cc1 | x | n | n | n
Cn1nnnc1SCCCNCc1cc(Cl)ccc1OCc1ccc(F)cc1 | n | x | n | n
CC(C)c1ccccc1OCCNC(=O)c1cncc(Br)c1 | n | n | n | 20µM
CCOc1ccc(C2C(C(=O)Nc3ccccc3C)=C(C)Nc3nnnn32)cc1 (stereo not given) | n | x | n | n
CCN1C(=O)[C@@H]2[C@@H](c3ccc(SC4CCCCC4)c(OC)c3)N3CCCC[C@@]3(C(=O)OC)[C@@H]2C1=O | 5.01µM | n | n | n
Cc1cccc(CC(=O)NC2CC(=O)N(c3ccccc3)C2)c1 (stereo not given) | n | x | n | n
Cc1cc(Cl)ccc1NC(=O)c1cc2ccccn2n1 | n | x | n | n
c1ccc(-c2noc(-c3cccnc3NCc3ccco3)n2)cc1 | n | x | n | n
SMILES | FUS suppressor | aSyn yeast inh | Abeta yeast res | TDP-43 yeast inh
Cc1cc(Cl)cc(Cl)c1OCC(=O)NCc1ccco1 | n | n | n | 14µM
COc1ccc(CNC(=O)c2cc3cc(C)ccc3n2C)cc1 | n | x | n | u
Cc1cc(C)c(S(=O)(=O)NCc2cccs2)cc1C | n | n | n | n
CCOc1cc(C)c(S(=O)(=O)N2CCCCC2)cc1C | n | 16µM | u | u
C#CCn1c(/C=C/c2ccc(Cl)cc2)nc2ccccc21 | n | x | n | 35µM
CCc1c(C)sc(NC(=O)C2CCCO2)c1C#N (stereo not given) | n | n | n | 22.4µM
CSc1ccc(C2CC(=O)Oc3c2c(=O)n(C)c2ccccc32)cc1 (stereo not given) | n | x | n | n
Cc1cc(O)cc2c1O[C@](C)(CCC(=O)O)CC2 | x | n | x | x
Cc1ccc2ccc(C(Nc3ccccn3)c3ccccc3)c(O)c2n1 (stereo not given) | n | n | n | u
COc1cccc(-n2c(-c3ccco3)nc3c(cnn3-c3ccc(C)cc3)c2=O)c1 | u | x | n | n

Screening results deposited in PubChem by National Center for Advancing Translational Sciences (NCATS).
